NPC1 promoter act – NPC1 promoter activation | Potency, µM (titrated, usually from 9.22 µM), most hits filed as activators | Huh7 NPC1 promoter luciferase reporter, 24 h | 320,000 compounds, 2.4% hits; note: nearly all actives have a fitted effect of over 60% in size
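Stably transfected Huh7 (NPC1 promoter→luciferase), 1500 cells/well in Opti-MEM + 10% FBS, 2 h settle, then compound 24 h at 37 °C. Luminescence after 10 min with Amplite reagent.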
FLuc counter – firefly luciferase modulation, counter-screen for miR-21 project | P08659 | AID 588342 | 360,000 compounds, 6.9% hits | Potency, µM (doses to about 57.5 µM), hits mostly inhibitors | purified FLuc, Km substrates, luminescence inhibition; note: nearly all actives have a fitted effect of over 55% in size
Target sequence (P08659 whole entry, looked up): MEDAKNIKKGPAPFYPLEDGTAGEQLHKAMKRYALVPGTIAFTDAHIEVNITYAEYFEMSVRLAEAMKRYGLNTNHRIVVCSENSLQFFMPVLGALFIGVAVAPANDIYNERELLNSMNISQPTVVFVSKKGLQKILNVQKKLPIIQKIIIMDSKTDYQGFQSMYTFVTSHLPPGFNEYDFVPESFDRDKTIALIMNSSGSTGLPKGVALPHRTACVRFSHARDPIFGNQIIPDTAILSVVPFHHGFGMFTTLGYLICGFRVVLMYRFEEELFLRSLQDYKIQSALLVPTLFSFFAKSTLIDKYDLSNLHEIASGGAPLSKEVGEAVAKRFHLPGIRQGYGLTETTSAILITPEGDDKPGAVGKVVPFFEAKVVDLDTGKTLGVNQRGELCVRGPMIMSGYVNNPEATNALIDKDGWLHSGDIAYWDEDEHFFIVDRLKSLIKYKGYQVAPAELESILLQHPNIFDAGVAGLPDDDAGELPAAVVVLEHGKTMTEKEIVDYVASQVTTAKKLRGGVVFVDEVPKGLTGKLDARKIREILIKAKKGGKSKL
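Biochemical qHTS of compounds, final roughly 60 µM downward over six points, against 10 nM purified firefly luciferase using Km concentrations of substrates (10 uM D-luciferin, 10 uM ATP) in Tris acetate pH 7.5 buffer; luminescence output.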
Rab9 promoter act – activators of Rab9 promoter. AID 485297. Potency, µM (titrated, usually from 9.22 µM), usual class: activators. Huh7 Rab9 promoter-luciferase reporter, luminescence, 24 h. 320,000 compounds, 2.8% hits; note: nearly all actives have a fitted effect of over 60% in size
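Stable Rab9-luc Huh7, 1500 cells/well, 2 h settle; cmpd in DMSO, 24 h, 37 °C/5% CO2; luciferase reagent 10 min RT; luminescence.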
ELG1 repair inh – ELG1-dependent DNA repair inhibition | HEK293T ELG1-luciferase reporter, luminescence, 16 h; DNA damage induced by 5-fluorouridine | Potency, µM (doses to about 46.1 µM), usual class: inhibitors | 330,000 compounds, 2.3% hits | AID 504467; note: nearly all actives have a fitted effect of over 55% in size
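Step one: seed 2,000 cells per well. Step two: pin-transfer compound or DMSO alongside 5-fluorouridine. Step three: incubate 16 hr, 37 °C, 5% CO2. Step four: add ONE-Glo, wait 30 min, read luminescence.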
ELG1 genotoxic – induces genotoxicity in HEK293T cells with luciferase-tagged ELG1. HEK293T ELG1-luciferase reporter, luminescence, 16 h. Potency, µM (titrated, usually from 46 µM), most hits filed as activators. 330,000 compounds, 1.3% hits; note: nearly all actives have a fitted effect of over 60% in size
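HEK293T cells expressing luciferase-tagged ELG1 were treated with compound or DMSO for 16 hr at 37°C. Luciferase activity was then read after 30 min with ONE-Glo at room temperature; rising signal flags genetic stress.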
SMN2 splice enh – SMN2 splice variant enhancement; HEK293 SMN2-luciferase splicing reporter, luminescence, 30-36 h; Potency, µM (doses to about 46.1 µM), usual class: activators; 210,000 compounds, 2.8% hits; AID 1458; note: nearly all actives have a fitted effect of over 55% in size
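HEK293 cells carry an SMN2 […]–luciferase reporter in which exon 7 inclusion puts luciferase in frame. Cells were plated 10-12 h before compound addition, then incubated 30-36 h at 37C. ONE-Glo luminescence was read; sodium butyrate at 4.5 mM final served as control.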
Hits are given with their value; . = inactive; ? = inconclusive; / = no result shown; [ ] = remark or other dose. The list is not random: actives were taken first. Their share in the collection is about 9.2%. Calls come from the whole dose curve; as a rule, active = well fitted curve in the direction sought with a large enough effect; inconclusive = small, poorly fitted or top-dose-only effect, or another doubt; inactive = no such curve, though single readings can be large; an effect the other way counts as inactive or inconclusive.

SMILES	NPC1 promoter act	FLuc counter	Rab9 promoter act	ELG1 repair inh	ELG1 genotoxic	SMN2 splice enh
CCc1ccc(C(=O)CSc2ncn[nH]2)cc1	.	16.9µM	?	?	?	.
O=C(Nc1cccc(-c2nn[nH]n2)c1)c1ccc(Cl)s1	.	15.1µM	.	.	.	/
CCOc1ccc(NC(=S)N(CCc2c(C)[nH]c3ccc(C)cc23)Cc2ccco2)cc1	.	.	.	16µM	.	.
COc1ccccc1N1CCN(C(=O)CSc2nnc3n2C(C)(C)Cc2ccccc2-3)CC1	.	.	.	9.2µM	.	/
Cc1cccc(NC(=O)CSc2nc3nc4c(cc3c(=O)n2-c2ccccc2)CCCC4)c1	.	.	.	15µM	.	.
CCCCOc1ccc(CSCCN)cc1Cl	.	12µM	.	?	?	/
COc1ccc(C2=NN(C(=O)CN3CCOCC3)C(c3nc4ccccc4[nH]3)C2)cc1 (stereo unspecified)	.	15µM	?	?	?	?
CCOc1c(Br)cc(/C=N\NC(=O)c2ccccc2)cc1OC	.	5.36µM	.	?	.	.
Cc1nc2ccccn2c1C(=O)N/N=C/c1ccc(CNC(=O)C(=O)Nc2ccccc2)o1	.	19µM	.	.	.	?
Fc1ccc(Nc2nc3ccccc3s2)cc1	?	7.6µM	2.5µM	?	?	13µM
Cc1nc(-c2cccc(NC(=O)c3ccc(-n4nccc4C)cc3)c2)cs1	.	4.8µM	.	?	.	/
CC(=O)NC1=NC(=O)/C(=C/c2cn(C(C)=O)nc2-c2ccccc2)S1	.	.	.	20.6µM	.	.
CCN(Cc1ccccc1)C(=O)C1CCN(c2ncnc3c2nc2n3CCCCC2)CC1	.	.	.	?	.	/
Nc1cccc(-c2nc3ccccc3[nH]2)c1	2.8µM	13µM	4µM	?	?	13µM
CN(C)C=Nc1ncc2c3ccccc3n(CCN(C)C)c2c1C#N	.	.	.	6.51µM	.	.
CCN1CCN(c2c(S(=O)(=O)c3ccc(Cl)cc3)cnc3ccccc23)CC1	/	.	/	/	/	.
CN1CCc2c(OCC(=O)N3CCC(Cc4ccccc4)CC3)cccc2C1=O	.	.	.	9.2µM	.	.
Cc1ccc(-c2[nH]ncc2C(=O)c2ccc(Br)cc2)c(O)c1	.	.	.[1.84 µM]	.	.	/
CC(C)(C)n1cnc2cc(NC(=O)c3cccs3)ccc21	2.5µM	7.6µM	1.3µM	?	?	13µM
COc1ccc(/C(C)=N/Nc2ccc(F)cc2F)c(O)c1	.	11µM	?	?	?	?
Cc1ccc(-n2c(=O)c3c4c(sc3n(Cc3cc(=O)n5cc(Cl)ccc5n3)c2=O)CCC4)cc1C	/	.	/	/	/	.
CCC(C(=O)OCC(=O)Nc1ccc(F)cc1)c1ccccc1 (stereo unspecified)	.	.	.	.	.	/
Cc1ccc(-n2c(=O)[nH]c3cc(C(=O)NCCc4ccccc4)ccc3c2=O)cc1	/	.	/	/	/	.
Cc1ccc(OS(=O)(=O)c2ccc(N3C(=O)CCC3=O)cc2)cc1	.	.	.	.	.	/
O=C(COc1cccc2c1CCN(Cc1ccc(Cl)cc1)C2=O)N1CCOCC1	.	.	.	12µM	.	.
SMILES	NPC1 promoter act	FLuc counter	Rab9 promoter act	ELG1 repair inh	ELG1 genotoxic	SMN2 splice enh
COC(=O)c1ccc(NC(=S)Nc2ccccc2)cc1	.	?	.	.	?	.
CCCN1C(=O)/C(=C/c2ccc(N3CCOCC3)cc2)NC1=S	.	?	.	.	.	.
CCc1ccccc1Nc1nc(-c2cccnc2)cs1	.	?	?	?	.	/
CCc1ccc(OC(=O)/C=C/c2ccco2)cc1	.	0.85µM	.	?	.	/
Cc1ccc(C(=O)N2CC(C)SC2=Nc2cccc(S(=O)(=O)N(C)C)c2)cc1 (stereo unspecified)	.	.	.	.	.	.
Cc1ccc(-c2nc3cc(NC(=O)C(C)C)ccc3o2)cc1	0.35µM	1.1µM	0.1µM	?	?	0.56µM
COc1ccc(S(=O)(=O)Nc2cccc3c2O[C@H](CN(C)CC2CCCCC2)[C@@H](C)CN([C@H](C)CO)C3=O)cc1	/	/	/	.	.	/
Cc1cccc(NC(=O)c2sc3nc4c(cc3c2N)CCCCCC4)c1C	/	.	/	/	/	.
COc1cc(/C=C2/CCC/C(=C\c3cc(O)c(OC)c(Cl)c3)C2=O)cc(Cl)c1O	.	?	.	15µM	.	.
CCn1c(C)cc(/C=C2/NC(=O)N(c3ccccc3)C2=O)c1C	3.16µM	7.57µM	1.41µM	?	?	11.2µM
CC(=O)c1ccc(NC(=O)CN(C)S(=O)(=O)c2cnc[nH]2)cc1	/	.	/	/	/	.
COc1cc(/C=N\NS(=O)(=O)c2ccccc2)cc(OC)c1OC	.	.	.	.	.	/
CCOc1ccccc1/C=C/c1onc(C)c1S(=O)(=O)N1CCC(C(=O)N2CCCCC2)CC1	/	.	/	/	/	/
O=C(NCC(=O)N1CCN(c2ccccc2O)CC1)c1ccccc1	.	?	?	?	.	/

High-throughput results (PubChem BioAssay)
